# From the supplement of paper PMC3334620
# The full ranking holds about 33,000 sequences; the median of “E-score (-0.5 to 0.5)” is about -0.056, and the highest 2% start at about 0.38. What follows is part of a selection rich in the highest values, with near analogues and random picks from the rest.
# Biological target: Stb4 (UniProt P50104)
# Test: PBM E-score (8-mer binding enrichment) (E-score (-0.5 to 0.5)); higher = stronger / more preferred TF binding
# Conditions: protein concentration: 200 nM; construct: GST-DNA-binding domain
# Method in brief: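 Yeast transcription factors, full-length or as DNA-binding domains, were expressed with a GST tag using PURExpress in vitro transcription/translation. At about 100-200 nM they were applied to universal all-10-mer Agilent arrays, double-stranded by primer extension on fresh or once-stripped slides. Fluorescent anti-GST detected bound protein, and masliner normalised the scans. E-scores for ungapped eight-base words, pooled with reverse complements, came from the Universal PBM Analysis Suite.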
# UniProt P50104, sequence (P50104 whole entry): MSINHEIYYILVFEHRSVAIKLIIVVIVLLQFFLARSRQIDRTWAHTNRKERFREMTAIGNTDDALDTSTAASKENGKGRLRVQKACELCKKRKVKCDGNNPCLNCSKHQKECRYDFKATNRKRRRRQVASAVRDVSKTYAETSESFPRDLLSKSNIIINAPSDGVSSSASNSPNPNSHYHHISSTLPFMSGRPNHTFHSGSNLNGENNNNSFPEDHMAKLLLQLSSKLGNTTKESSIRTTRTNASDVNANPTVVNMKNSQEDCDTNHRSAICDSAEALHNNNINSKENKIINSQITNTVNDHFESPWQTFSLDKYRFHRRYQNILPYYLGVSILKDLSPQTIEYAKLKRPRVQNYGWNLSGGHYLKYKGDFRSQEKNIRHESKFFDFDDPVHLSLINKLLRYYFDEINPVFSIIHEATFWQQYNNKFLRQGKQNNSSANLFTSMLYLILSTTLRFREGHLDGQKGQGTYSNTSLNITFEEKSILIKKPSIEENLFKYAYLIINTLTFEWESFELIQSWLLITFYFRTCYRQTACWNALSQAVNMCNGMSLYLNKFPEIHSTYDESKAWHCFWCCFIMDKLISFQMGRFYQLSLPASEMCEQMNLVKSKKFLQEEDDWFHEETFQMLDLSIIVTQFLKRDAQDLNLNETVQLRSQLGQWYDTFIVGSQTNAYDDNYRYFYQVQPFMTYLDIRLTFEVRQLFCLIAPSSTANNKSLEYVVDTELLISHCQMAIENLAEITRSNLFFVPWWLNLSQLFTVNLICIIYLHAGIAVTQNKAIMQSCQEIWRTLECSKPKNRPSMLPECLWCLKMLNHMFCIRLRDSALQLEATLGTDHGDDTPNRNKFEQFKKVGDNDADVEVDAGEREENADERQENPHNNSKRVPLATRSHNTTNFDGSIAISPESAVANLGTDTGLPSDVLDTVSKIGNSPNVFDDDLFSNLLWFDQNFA
row,Sequence,PBM E-score
1,ATCGGATA,0.467
2,GCCGGGAC,0.28
3,GCGTTCCA,-0.104
4,GTCTCCGA,0.352
5,CGATACTC,0.065
6,GATTCAGA,-0.121
7,AGTTCCAA,0.012
8,CTCCGACC,0.315
9,AGCTAAAA,-0.0535
10,CGGATAAC,0.452
11,CCGGCCCA,0.17
12,CCCGTCGC,-0.00272
13,CATTTCCG,0.421
14,AGGAATCA,-0.00647
15,AATGTGGA,-0.0863
16,CAGAAAGC,-0.131
17,CACCGAGC,0.295
18,CCGTGAAA,0.145
19,ACTCGGGG,0.286
20,CGCCGAGC,0.39
21,GAGCACTC,0.09
22,CCCTTCGC,-0.135
23,CCCGGGTC,0.32
24,ATTTCGGA,0.454

row,Sequence,PBM E-score
1,TCTGGACA,-0.0785
2,CGGATGAA,0.433
3,AATGAGAA,-0.0737
4,ATCTGACA,-0.0757
5,AGATCTAG,-0.255
6,AGTCACTG,-0.274
7,ATCGGTTA,0.368
8,CGGAATTC,0.322
9,CGTCCCGC,0.248
10,CTCGGTGC,0.244
11,CTACTTGC,0.104
12,ACGCTACC,0.00891
13,CCGAGTAA,0.345
14,CCGAAATA,0.401
15,CCACCTAC,-0.246
16,GATCGGGC,0.22
17,AGGAACTC,-0.0879
18,AATCCCGC,0.225
19,GGGCCACA,-0.0749
20,GCAGCCTA,-0.153
21,AGTTCCAG,-0.136
22,GATTCCCA,-0.109
23,CCTCTTAC,-0.274
24,CTTTCTGA,-0.25

row,Sequence,PBM E-score
1,CGAGATGC,0.0535
2,GCCCCGAA,0.31
3,CCACCCGC,0.194
4,ATCAAATG,0.129
5,CCTTGGAG,-0.196
6,TGGCTAAA,0.0298
7,ATTATCCG,0.475
8,AGACACTA,0.00615
9,CTATCCCC,-0.0734
10,GGGATCTA,0.0821
11,GGGTCCGA,0.344
12,TCACCCGA,0.407
13,TCTTCCAA,-0.0347
14,TAGAGATA,-0.0379
15,ATCGGAAA,0.424
16,CAATTTGA,-0.046
17,CGTCCGGC,0.253
18,ATCCGCAT,0.348
19,ATTCCGTC,0.285
20,GAATCCTA,0.00817
21,GGTCGGAC,0.144
22,AGCGACCC,0.0831
23,CAGAACGC,-0.126
24,ACCCGAGC,0.468

row,Sequence,PBM E-score
1,CAGTCCCC,-0.362
2,CCGGAACG,0.424
3,CAGGCCAA,-0.0749
4,GGAGTGTA,0.0839
5,CTGAAATC,-0.0865
6,ACCGAGGT,0.392
7,CCGGAAAG,0.366
8,ACCGAAGC,0.287
9,ACCCGCGT,0.188
10,CCCCGAGG,0.375
11,CCCGAGAG,0.385
12,GATCGGGA,0.359
13,CGGGTAAG,0.336
14,AGCGGAAG,0.335
15,ATCCGAAG,0.48
16,TAAGCCGA,0.392
17,TGCGAAAA,-0.0153
18,GAAGGCGA,-0.051
19,AGCTTCCG,0.423
20,AAACCCGA,0.403
21,GCGAAGTA,-0.0361
22,CAAATCTA,-0.211
23,CCGTTCCG,0.431
24,ACCGAATC,0.357

row,Sequence,PBM E-score
1,CCCGGGTA,0.407
2,GGTGCCTA,-0.0355
3,TCGGCACA,0.441
4,GCGAGCAC,-0.135
5,ATTTCGAG,-0.0811
6,CGATCCGC,0.325
7,TGAGAACA,-0.212
8,AACTTCGG,0.408
9,AGTCCCGA,0.389
10,CCCAGAGC,-0.299
11,AGTCTTCG,-0.008
12,ACCTACGA,-0.199
13,ACTAGGAC,-0.0716
14,ATCGGATC,0.43
15,AACTGTGC,-0.157
16,GTATCCCA,-0.0937
17,CCGGAAGG,0.392
18,ATCCGGGA,0.368
19,GTCGGCAA,0.368
20,ATTCTCCG,0.264
21,ACGAGCCA,-0.307
22,AGTCCCGC,0.15
23,AACGGAAT,0.315
24,ACGAGTAC,-0.106

row,Sequence,PBM E-score
1,AAATTGCG,0.114
2,CGGAAATC,0.366
3,GGGAATAA,0.233
4,ATTCCGGA,0.405
5,CCGGAAAA,0.441
6,ACCGGAAA,0.384
7,CACCTCGA,-0.0678
8,TGGATGAA,-0.185
9,ATACCCGA,0.476
10,TACGAGGA,-0.193
11,GCTTGCGA,-0.104
12,CGGTCGGC,0.318
13,AGGCTCGC,-0.00633
14,ACGAGCAA,-0.0941
15,ACCGGACT,0.252
16,AGGCAGTC,-0.144
17,AGTCGGAT,0.429
18,ACGGATCC,0.352
19,ACGGGTCA,0.0265
20,CCGGCCAA,0.271
21,ACGAAAAA,-0.189
22,ATCTCCGA,0.396
23,TCCTCCAA,-0.181
24,CCGAGGAA,0.387

row,Sequence,PBM E-score
1,AACTTCCA,0.132
2,CTACAGTC,-0.214
3,CTGGTAGC,-0.224
4,CAGGCGGC,0.067
5,ATTCCGGG,0.353
6,GGGTCTCA,8e-05
7,ATACCTCC,-0.0529
8,AACTAAGT,-0.0531
9,ACGCCATA,-0.131
10,CGCGAGAC,-0.0463
11,GGGGTTAA,0.0779
12,AAGGCCAA,-0.173
13,CAGACCTG,-0.17
14,CCGAGTAC,0.383
15,CGTACCGA,0.334
16,CGACCAAG,-0.184
17,ATCCGGAA,0.436
18,TCAGGGCA,-0.18
19,ACTGGTAG,-0.226
20,GTCGCTCA,-0.129
21,ATGCCAAA,-0.302
22,AGTTCGTA,0.0255
23,CGTTCCTA,-0.00632
24,CATTCTTC,-0.0802

row,Sequence,PBM E-score
1,AGAGGGAT,-0.271
2,TCGGGTAA,0.464
3,AAGCCAAA,-0.0671
4,GCTCGGCA,0.443
5,TTCGAGAA,-0.207
6,ACGGAAAA,0.325
7,CACCGAAC,0.224
8,AAATCCGT,0.186
9,CAATCCGC,0.191
10,AGTTTCGG,0.412
11,ACGATACG,-0.314
12,ACCCCTAT,-0.143
13,AGCCGAAA,0.425
14,AGGTCCGA,0.304
15,CTCGGATA,0.49
16,CTACGGAA,0.222
17,CCCTATAC,-0.154
